Screening results from PubChem.
In the library only some 10% were active in any assay of this set; here they are far more common.
RORgamma inh: qHTS for inhibitors of ROR gamma transcriptional activity; Nuclear receptor ROR-gamma (Mus musculus), P51450; Drosophila S2 Gal4-RORgamma UAS-luciferase reporter, 20 h; Potency, µM (series often up to 53.6 µM), inactives show top-dose activity change, negative = inhibition, actives largely listed as inhibitors; 310,000 compounds, 5.4% hits; note: % is set by controls: 0 for no effect and ±100 for the full control effect; nearly all actives have a fitted effect of over 60% in size
Target sequence (P51450 whole entry, looked up, the tested form may be a part): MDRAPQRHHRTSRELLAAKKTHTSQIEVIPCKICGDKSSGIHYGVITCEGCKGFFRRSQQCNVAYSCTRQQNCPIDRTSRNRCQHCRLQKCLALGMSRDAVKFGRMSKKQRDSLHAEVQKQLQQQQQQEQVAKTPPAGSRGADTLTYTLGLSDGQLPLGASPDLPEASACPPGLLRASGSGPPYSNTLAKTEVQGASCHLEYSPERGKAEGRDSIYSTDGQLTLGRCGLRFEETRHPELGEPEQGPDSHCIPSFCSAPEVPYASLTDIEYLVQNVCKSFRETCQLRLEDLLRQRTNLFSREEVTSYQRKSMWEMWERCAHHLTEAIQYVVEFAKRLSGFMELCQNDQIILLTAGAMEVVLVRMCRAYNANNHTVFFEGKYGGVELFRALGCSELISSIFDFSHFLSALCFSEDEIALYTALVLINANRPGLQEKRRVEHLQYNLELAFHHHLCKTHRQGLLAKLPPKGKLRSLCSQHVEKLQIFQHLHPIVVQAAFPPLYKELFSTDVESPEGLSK
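Stably transfected Drosophila Schneider cells are the test system, with ROR gamma fused to Gal4 and luciferase under UAS control; luminescence is read after 20 hr of 700 uM copper sulfate induction at ambient temperature.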
KB-3-1 cytotox: qHTS assay for MDR1-selective chemotherapeutics: Primary screen using the parental adenocarcinoma cell KB-3-1 | KB-3-1 viability, CellTiter-Glo ATP luminescence, 72 h | Potency, µM (top dose mostly 46.1 µM), hits mostly cytotoxic | 400,000 compounds, 1.4% hits; note: % is set by controls: 0 for no effect and ±100 for the full control effect; nearly all actives have a fitted effect of over 60% in size
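KB-3-1 cells, DMEM (no phenol red) + 10% FBS; compound by pin transfer, 72 h, 37 °C. Readout: CellTiter-Glo luminescence after 10 min. Data normalized, curve-fitted.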
SW480 rerep: A quantitative high throughput screen for small molecules that induce DNA re-replication in SW480 colon adenocarcinoma cells. SW480 DNA re-replication, Hoechst DNA content imaging, 48 h. Potency, µM (highest dose often 46.1 µM), without a hit: top-dose re-replication activation, usual class: activators. 340,000 compounds, 1.8% hits; note: % of control where 0% means no effect; nearly all actives have a fitted effect of over 55% in size
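Cells (250 per well) received 23 nL compound or DMSO by pin tool and were kept 48 hr at 37 C, 5% CO2. Nuclei were then stained with Hoechst for 40 min and scanned for DNA content.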
VP16 counter: VP16 counterscreen qHTS for inhibitors of ROR gamma transcriptional activity. Drosophila S2 Gal4-VP16 UAS-luciferase, luminescence, 20 h. Potency, µM (top dose mostly 53.6 µM), for inactives: at the top dose activity, negative = inhibition, most hits filed as inhibitors. 310,000 compounds, 3.5% hits. AID 2546, 2010;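 note: Gal4-VP16 expression switched on by copper sulfate through the metallothionein promoter; % is set by controls: 0 for no effect and ±100 for the full control effect; nearly all actives have a fitted effect of over 50% in size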
MCF10A rereplic: A quantitative high throughput screen for small molecules that induce DNA re-replication in MCF 10a normal breast cells | MCF 10A DNA re-replication, Hoechst nuclear intensity, 48 h | Potency, µM (series often up to 46.1 µM), without a hit: top-dose activity, positive = re-replication, most hits filed as activators | 350,000 compounds, 2.9% hits | AID 624296, 2012; note: % of control where 0% means no effect; nearly all actives have a fitted effect of over 50% in size
KB-V1 MDR tox: qHTS assay for MDR1-selective chemotherapeutics: Primary screen using the drug-selected MDR subline cells KB-V1 | KB-V1 MDR cells viability, CellTiter-Glo, 72 h | Potency, µM (series often up to 46.1 µM), actives largely listed as cytotoxic | 400,000 compounds, 3.4% hits | AID 1347076, 2019; note: % is set by controls: 0 for no effect and ±100 for the full control effect; nearly all actives have a fitted effect of over 60% in size
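Luminescent ATP read-out (CellTiter-Glo, 10 min) measures survival of drug-selected KB-V1 MDR cells after 72 h, 37 degrees C compound exposure. Medium: phenol-red-free DMEM, 10% FBS. Values from fitted concentration-response curves.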
Numbers without * were called inactive; [ ] = another dose, or the depositor's remark. Calls come from the whole dose curve; as a rule, active = well fitted curve in the direction sought with a large enough effect; inconclusive = small, poorly fitted or top-dose-only effect, or another doubt; inactive = no such curve, though single readings can be large; an effect the other way counts as inactive or inconclusive. Potency is the fitted concentration of half-maximal effect.

Results for COc1ccc(-c2nc3cnc(OC)nc3n(CCc3ccccc3)c2=O)cc1 ?
RORgamma inh: -0.3%; VP16 counter: 4.3%

How did Cc1ccc(CSCCNC(=O)c2ccc(Cl)c(S(=O)(=O)N3CCOCC3)c2)cc1 do in these assays?
RORgamma inh: 40.1%; KB-3-1 cytotox: 20.6µM*; SW480 rerep: 1.1%; VP16 counter: -21.9%; MCF10A rereplic: 6.8%; KB-V1 MDR tox: 3.66µM*

What do the screens show for `COc1ccc(NC(=O)c2cc(S(=O)(=O)Nc3ccc(OC)cc3)cs2)cc1`?
RORgamma inh: 1.4%; KB-3-1 cytotox: inactive; SW480 rerep: -13.1%; VP16 counter: 11.2µM*; MCF10A rereplic: 3.2%; KB-V1 MDR tox: 20.6µM*

What do the screens show for `N#CC1c2ccccc2C=CN1C(=O)N(c1ccccc1)c1ccccc1` (stereo not given)?
KB-3-1 cytotox: inconclusive; SW480 rerep: inconclusive; MCF10A rereplic: 3.26µM*; KB-V1 MDR tox: 20.6µM*

What do the screens show for `Cc1cc(C)n(-c2cccc(Cl)c2)c(=O)c1C#N`?
RORgamma inh: -11.3%; KB-3-1 cytotox: inactive; SW480 rerep: 0.9%; VP16 counter: 1.9%; MCF10A rereplic: -6.0%; KB-V1 MDR tox: inactive

How did CCOC(=O)N1CCN(C(=S)NC(=O)c2nn(C)cc2Br)CC1 do in these assays?
RORgamma inh: 17.8µM*; KB-3-1 cytotox: inactive; SW480 rerep: 0.0%; VP16 counter: inconclusive; MCF10A rereplic: -4.1%; KB-V1 MDR tox: inactive

What do the screens show for `COc1ccccc1NC(=O)c1sc2nc(-c3ccco3)ccc2c1N`?
RORgamma inh: 1.7%; KB-3-1 cytotox: inactive; SW480 rerep: 29.3%; VP16 counter: 11.8%; MCF10A rereplic: 14.6µM*; KB-V1 MDR tox: inactive

How did Cc1cc(/C=N/n2cnnc2)c(C)n1-c1ccc(Cl)cc1 do in these assays?
RORgamma inh: 23.4%; KB-3-1 cytotox: inactive; SW480 rerep: 2.3%; VP16 counter: -13.6%; MCF10A rereplic: 16.7%; KB-V1 MDR tox: inactive

How did S=C(NCCc1ccccc1)N/N=C/c1ccccc1Cl do in these assays?
RORgamma inh: 11.2µM*; KB-3-1 cytotox: inactive; SW480 rerep: -0.5%; VP16 counter: inconclusive; MCF10A rereplic: 22.0%; KB-V1 MDR tox: inconclusive

How did Cc1csc(NC(=O)/C=C/c2ccc(C)o2)n1 do in these assays?
RORgamma inh: 4.47µM*; KB-3-1 cytotox: inactive; SW480 rerep: -0.1%; VP16 counter: -16.6%; MCF10A rereplic: -2.4%; KB-V1 MDR tox: inactive

How did Cc1ccc(-c2cc(-c3coc4ccc(Cl)cc4c3=O)c3c(n2)-c2ccccc2OC3)cc1 do in these assays?
KB-3-1 cytotox: inactive; KB-V1 MDR tox: inactive

How did CCOC(=O)Cc1csc(NC(=S)NC(=O)c2ccccc2C)n1 do in these assays?
RORgamma inh: 11.2µM*; KB-3-1 cytotox: inactive; SW480 rerep: -4.4%; VP16 counter: -27.7%; MCF10A rereplic: 15.2%; KB-V1 MDR tox: inactive

Results for Cc1cc(C)c(NC(=O)CN(C)S(=O)(=O)c2ccc3c(c2)CCC(=O)N3)c(C)c1 ?
KB-3-1 cytotox: inactive; KB-V1 MDR tox: inactive

How did O=C(Cc1ccccc1)N/N=C/c1ccccc1Cl do in these assays?
RORgamma inh: inconclusive; KB-3-1 cytotox: inactive; SW480 rerep: -2.5%; VP16 counter: -2.7%; MCF10A rereplic: 0.0%; KB-V1 MDR tox: inactive

Results for Fc1ccc(-n2c(-c3ccco3)n[nH]c2=S)cc1 ?
RORgamma inh: inconclusive; KB-3-1 cytotox: inactive; SW480 rerep: -5.0%; VP16 counter: inconclusive; MCF10A rereplic: -1.9%; KB-V1 MDR tox: inconclusive

Results for Cc1nc(NC(=S)NC(=O)COc2ccccc2Cl)ccc1Br ?
RORgamma inh: 7.08µM*; KB-3-1 cytotox: inactive; SW480 rerep: 1.9%; VP16 counter: 7.08µM*; MCF10A rereplic: -2.4%; KB-V1 MDR tox: inactive

Results for O=C1CCCN1CCC1CCN(C2CC(=O)N(Cc3ccc(N4CCCC4=O)cc3)C2=O)CC1 (stereo not given) ?
RORgamma inh: 7.08µM*; KB-3-1 cytotox: inactive; SW480 rerep: 11.5%; VP16 counter: inconclusive; MCF10A rereplic: 29.6%; KB-V1 MDR tox: inactive

What do the screens show for `CC1=CN2C(=N)/C(=C/c3ccc(Sc4ccc(Cl)cc4)o3)C(=O)N=C2S1`?
RORgamma inh: inconclusive; KB-3-1 cytotox: inactive; SW480 rerep: -0.5%; VP16 counter: 4.47µM*; MCF10A rereplic: inconclusive; KB-V1 MDR tox: inactive

Results for CCCCCc1c(O)c2ccccc2[nH]c1=O ?
RORgamma inh: 32.6%[0.365 µM]; KB-3-1 cytotox: inactive; SW480 rerep: -10.4%; MCF10A rereplic: -3.8%; KB-V1 MDR tox: 16.4µM*

How did CCn1c(=O)c2cc(C(=O)NC3CCC(C)CC3)sc2c2ccccc21 (stereo not given) do in these assays?
KB-3-1 cytotox: inactive; KB-V1 MDR tox: inactive

How did Cc1cc(C)c(NC(=O)c2ccc(S(=O)(=O)N(C)C)cc2)c(C)n1 do in these assays?
RORgamma inh: 12.9%; KB-3-1 cytotox: inactive; SW480 rerep: inconclusive; VP16 counter: 2.3%; MCF10A rereplic: 18.4µM*; KB-V1 MDR tox: inactive

What do the screens show for `N#C/C(=C(/O)c1ccc([N+](=O)[O-])cc1)c1nc2ccccc2[nH]1`?
RORgamma inh: -15.2%; KB-3-1 cytotox: inactive; SW480 rerep: 10.2%; VP16 counter: 18.1%; MCF10A rereplic: -1.1%; KB-V1 MDR tox: inactive

Results for COc1ccc(NC(C)=O)cc1NC(=O)C1(c2cccs2)CCOCC1 ?
KB-3-1 cytotox: inactive; KB-V1 MDR tox: inactive

How did CCN(CC)CCNC(=S)Nc1ccc2nc(N3CCCC3)cc(C)c2c1 do in these assays?
RORgamma inh: 3.2%; KB-3-1 cytotox: 14.6µM*; SW480 rerep: inconclusive; VP16 counter: 3.9%; MCF10A rereplic: inconclusive; KB-V1 MDR tox: inactive

How did COc1ccc(NC(=O)CN(C)C(=O)c2cccc(S(=O)(=O)N3CCCc4ccccc43)c2)cc1 do in these assays?
KB-3-1 cytotox: inactive; SW480 rerep: 10.4%; MCF10A rereplic: 0.2%; KB-V1 MDR tox: inactive

Results for CN1CCN(C(=O)c2ccc(CN3CCOCC3)cc2)CC1 ?
RORgamma inh: -21.9%; KB-3-1 cytotox: inactive; SW480 rerep: -2.4%; VP16 counter: 8.5%; MCF10A rereplic: 13.3%; KB-V1 MDR tox: inactive

What do the screens show for `CN(CCOc1ccc(Cl)cc1)C(=O)c1cccc(S(=O)(=O)N2CCN(c3ccccc3)CC2)c1`?
KB-3-1 cytotox: inconclusive; SW480 rerep: -10.3%; MCF10A rereplic: 8.5%; KB-V1 MDR tox: inconclusive

Results for Nc1nonc1-n1nnc(C(=O)N/N=C/c2cc(Br)cs2)c1-c1ccccc1 ?
RORgamma inh: 6.31µM*; KB-3-1 cytotox: inactive; SW480 rerep: 6.1%; VP16 counter: 5.01µM*; MCF10A rereplic: 4.8%; KB-V1 MDR tox: inactive

What do the screens show for `COc1cc(C(=O)NCCc2sc(-c3cccc(F)c3)nc2C)cc(OC)c1OC`?
KB-3-1 cytotox: inactive; KB-V1 MDR tox: inactive

How did Cc1cccc(NC(=O)CN(C)CC(=O)NC(c2ccccc2)c2ccccc2)c1C do in these assays?
KB-3-1 cytotox: inactive; SW480 rerep: -3.0%; MCF10A rereplic: 0.4%; KB-V1 MDR tox: 3.26µM*
